Screens as filed in PubChem BioAssay.
A selection: hits, their analogues and other compounds. The true share with any hit is near 1.4%.
SARS PLpro yeast-1: qHTS of Yeast-based Assay for SARS-CoV PLP | S. cerevisiae expressing SARS-CoV PLpro, growth rescue | Potency, µM (doses to about 32.9 µM), hits mostly activators | 330,000 compounds, 0.19% hits | AID 485353, 2010; calls by dose curve; further: nearly all actives have a fitted effect of over 55% in size
VACV Venus inh: qHTS for Stage-Specific Inhibitors of Vaccinia Orthopoxvirus: Venus Reporter Primary qHTS; Potency, µM (highest dose often 36.5 µM), actives largely listed as inhibitors; AID 720580, 2013; Vaccinia virus Venus reporter expression, fluorescence; 330,000 compounds, 0.46% hits; calls by dose curve; tested in A549 cells; further: nearly all actives have a fitted effect of over 30% in size
AMA1 RON2 block: qHTS for Inhibitors of AMA1-RON; Towards Development of Antimalarial Drug Lead: Primary Screen | Plasmodium falciparum AMA1 (3D7) - RON2 peptide interaction | AlphaScreen AMA1-biotinylated RON2 peptide binding | Potency, µM (highest dose often 58.2 µM), most hits filed as inhibitors | 360,000 compounds, 0.2% hits | AID 720542, 2013; further: nearly all actives have a fitted effect of over 45% in size
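AMA1 (3D7) with his tag at 25 nM final met compounds first, then biotinylated RON2 peptide at 25 nM; detection used donor plus acceptor beads, 10 µg/mL apiece, read by AlphaScreen after 30 min at room temperature.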
Vaccinia mCherry: qHTS for Stage-Specific Inhibitors of Vaccinia Orthopoxvirus: mCherry Reporter Primary qHTS. Vaccinia virus mCherry reporter infection, fluorescence. Potency, µM (titrated, usually from 36.5 µM), actives largely listed as inhibitors. 310,000 compounds, 0.63% hits. AID 720579, 2013; calls by dose curve; tested in A549 cells; further: nearly all actives have a fitted effect of over 35% in size
AmpC inh no detg: qHTS Inhibitors of AmpC Beta-Lactamase (assay without detergent) | AID 485341, 2010 | 330,000 compounds, 0.52% hits | P00811 | AmpC nitrocefin hydrolysis, absorbance 480 nm, 0.0001% Triton | Potency, µM (titrated, usually from 57.1 µM), usual class: inhibitors; further: nearly all actives have a fitted effect of over 20% in size
Target sequence (P00811 whole entry, looked up): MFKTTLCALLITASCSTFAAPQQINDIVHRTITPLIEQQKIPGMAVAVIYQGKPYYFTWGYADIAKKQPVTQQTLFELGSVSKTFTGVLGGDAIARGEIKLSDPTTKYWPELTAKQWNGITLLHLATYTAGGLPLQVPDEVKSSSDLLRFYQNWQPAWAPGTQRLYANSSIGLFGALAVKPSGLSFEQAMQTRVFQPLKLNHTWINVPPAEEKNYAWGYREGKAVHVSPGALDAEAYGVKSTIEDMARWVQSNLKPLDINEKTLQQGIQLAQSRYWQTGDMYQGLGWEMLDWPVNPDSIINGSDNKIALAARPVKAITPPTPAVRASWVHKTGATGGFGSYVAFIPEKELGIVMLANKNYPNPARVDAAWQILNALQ
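20 mM phosphate pH 7.0 + 0.01% (detergent screen) or 0.0001% Triton X-100; 5.3 nM AmpC reagent; cpd preinc 15 min RT; nitrocefin (800 uM stock) to start; A480 q20 s × 4 min; Activity was normalised to no-enzyme and no-compound control wells.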
AmpC inh detg: qHTS Inhibitors of AmpC Beta-Lactamase (assay with detergent); AmpC hydrolysis of nitrocefin, absorbance 480 nm, 0.01% Triton; 370,000 compounds, 0.041% hits; Potency, µM (titrated, usually from 114 µM), usual class: inhibitors; AID 485294, 2010; further: nearly all actives have a fitted effect of over 25% in size
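20 mM phosphate pH 7.0 + 0.01% (detergent screen) or 0.0001% Triton X-100; 5.3 nM AmpC reagent; cpd preinc 15 min RT; nitrocefin (800 uM stock) to start; A480 q20 s × 4 min; Activity was normalised to no-enzyme and no-compound control wells.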
SARS PLpro yeast-2: qHTS of Yeast-based Assay for SARS-CoV PLP: Hit Validation; 1,000 compounds, 19% hits; calls only; yeast expressing SARS-CoV PLpro, growth phenotype rescue; AID 652038, 2013; shares compounds with SARS PLpro yeast-1; call rule not given here
Hits are given with their value; n = inactive; u = inconclusive; x = no result shown; + = active, no number; [ ] = dose if it differs, or a comment. Unless noted, the call rests on the fitted dose curve; in most records, active means well fitted curve in the direction sought with a large enough effect; inconclusive means small, poorly fitted or top-dose-only effect, or another doubt; inactive means no such curve, though single readings can be large; an effect the other way counts as inactive or inconclusive.

SMILES | SARS PLpro yeast-1 | VACV Venus inh | AMA1 RON2 block | Vaccinia mCherry | AmpC inh no detg | AmpC inh detg | SARS PLpro yeast-2
COCCNC(=S)N/N=C(\C)c1ccc2cc(OC)ccc2c1 | 8.9µM | n | u | u | n | n | n
O=C(N/N=C/c1ccc([N+](=O)[O-])o1)C(O)c1ccccc1 (stereo not drawn) | n | x | n | x | n | n | x
O=C(N/N=C\c1c(O)ccc2ccccc12)c1ccc(Cn2cccn2)o1 | u | u | n[11.6 µM] | 4.47µM | n | n | n
O=C(CNCCCO)Nc1cc(C(F)(F)F)cc(NC(=O)CNCCCO)c1Cl | u | n | n | n | n | u | n
C(=N\NC(=Nc1ccccc1)c1ccccn1)/c1ccccn1 | u | n | n | n | n | u | u
O=c1cc(OCc2ccccc2)cc[nH]1 | n | x | 1.12µM | x | n | u | x
O=C(NN1C(=O)/C(=C/c2ccc(O)c(O)c2)SC1=S)c1ccccc1 | u | n | u | n | n | n | n
COC(=O)c1sc(NC(=S)NC(=O)c2cccc(Br)c2)nc1C | u | x | n | x | n | u | u
CC(=O)Nc1ccc(NC(=O)c2nc(S(=O)(=O)Cc3ccccc3)ncc2Cl)cc1 | n | x | n | x | n | n | x
C[C@H](CO)N1C[C@H](C)[C@@H](CN(C)Cc2ccccc2)Oc2c(NC(=O)Cc3ccccc3)cccc2C1=O | n | u | n | n | n | x | x
C/C(=N\NC(N)=S)C1(C)CCCCC1 | 17.8µM | u | n | u | n | u | +
CCCCCCO | 11.2µM | n | n | n | n | n | n
Cc1cccc(N2CCN(S(=O)(=O)c3ccc(-c4cc(C(F)(F)F)on4)s3)CC2)c1C | x | n | x | n | x | n | x
Cc1ccc(NC(=O)CCNS(=O)(=O)c2ccc(Br)cc2)cc1S(=O)(=O)N1CCOCC1 | u | n | n | n | n | u | n
COc1ccccc1-c1nnn(CC#N)n1 | u | n | n | n | n | n | n
O=C(CC(Nc1ccc(F)cc1)c1ccccc1)c1ccccc1 (stereo not drawn) | 3.16µM | n | n | n | n | n | n
COc1cc(/C=N/n2cc(-c3ccccc3)[nH]c2=S)cc(OC)c1O | n | x | n | x | n | n | x
Cc1ccc(CN(Cc2ccco2)C(=O)c2oc3ccc(C)cc3c2C)cc1 | x | n | x | n | x | n | x
NC(=O)c1ccc(Oc2ccc(Cl)c3ccccc23)c([N+](=O)[O-])c1 | 4.5µM | n | n[11.6 µM] | n | n | n | u
Cc1ccc(/C=N/Nc2nc3ccccc3[nH]2)s1 | 2.8µM | u | n | n | n | n | n
CCNC(=S)NN(c1ccccc1)c1ccccc1 | 14.1µM | n | n | n | n | n | +
COc1cc(CNCC(C)C)c(Br)cc1OCC(=O)NCc1ccccc1 | u | x | n | x | n | n | n
CC(=O)c1sc(N/N=C\c2ccccc2O)nc1C | n | n | n | 5µM | n | n | x
CC1CCCC(NC(=O)NC(=O)CCl)C1C (stereo not drawn) | u | x | n | x | n | n | +
CN(CC(=O)Nc1ccc(Cl)c(C(F)(F)F)c1)C(=O)/C=C/c1cccs1 | u | x | n | x | n | n | n
SMILES | SARS PLpro yeast-1 | VACV Venus inh | AMA1 RON2 block | Vaccinia mCherry | AmpC inh no detg | AmpC inh detg | SARS PLpro yeast-2
Cc1ccc2[nH]c(O)c(N=NC(N)=S)c2c1 | n | x | n | x | n | n | x
CCC(C)NC(=O)C1CCN(S(=O)(=O)c2cc([N+](=O)[O-])ccc2Cl)CC1 (stereo not drawn) | n | x | n | x | n | n | x
C/C(=N\NC(N)=S)c1ccc(Cl)s1 | 10µM | u | n | 0.355µM | n | u | u
CCn1cc(CN2CCC(C(=O)Nc3cccc(-c4cccc(OC)c4)c3)CC2)c(C)n1 | u | n | n | n | n | n | n
Cc1cc(Cl)ccc1OCC(=O)N/N=C1\CC2C=CCC12 (stereo not drawn) | u | n | n | n | n | u | n
COc1ccc(CCNC(=O)C(=O)NCCCN2CCOCC2)cc1 | n | x | n | x | n | n | x
O=Cc1ccc2ccc3cccnc3c2n1 | n | n | n | n | n | n | x
O=C(Nc1cccc(-c2csc(Nc3ccccc3)n2)c1)c1ccccc1 | n | u | n | 5µM | n | n | x
Cc1cc(C)nc(SCc2ccc(C(=O)N/N=C/c3cccc(O)c3O)cc2)n1 | 3.2µM | u | n | 8.9µM | n | n | +
O=c1c2ccccc2nc(N/N=C/c2c(O)ccc3ccccc23)n1O | 13µM | u | u | x | n | n | +
COC(=O)[C@@H]1CCCN1Cc1ccc2c(c1)CN(Cc1ccc3c(c1)CCCN3C)CCO2 | x | n | x | n | x | x | x
Cc1cccc(NC(=O)Cn2cnc3c(oc4nc5c(cc43)COC(C)(C)C5)c2=O)c1 | 12.6µM | x | n | x | n | n | n
CCOC(=O)N1CCC(N2Cc3cccc(C(=O)N4CCN(C5CCCCC5)CC4)c3C2=O)CC1 | 20µM | n | n | n | n | u | n
O=C(NCc1ccccc1)C(c1ccco1)N1CCN(C(=O)C2CCCO2)CC1 (stereo not drawn) | x | n | n | n | x | x | x
Cc1c(C(=O)N2CCCC(c3ccccc3)C2)sc2ncnc(NCCc3ccccn3)c12 (stereo not drawn) | x | n | x | n | x | x | x
Nc1c(N=Nc2ccc([N+](=O)[O-])cc2)c(S(=O)(=O)O)cc2cc(S(=O)(=O)O)c(/C=C/c3ccccc3)c(O)c12 | x | n | x | u | x | x | x
Cc1cc(C)nc(Nc2ncc(O)n2-c2ccc(C)c(Cl)c2)n1 | n | n | n | n | 0.32µM | n | x
COc1ccccc1-c1nc2cc(C(=O)NC[C@H]3CCc4ccccc4O3)cc(NC(C)=O)c2n1C | x | n | x | n | x | x | x
NS(=O)(=O)c1ccc(CCNC(=O)c2ccc([N+](=O)[O-])s2)cc1 | n | u | n | 11µM | n | n | x
O=C(OCc1ccccc1)c1ccc2c(c1)-c1ccccc1C2=O | 16µM | n | n | n | n | n | n
COc1ccc(CNC(=O)c2c(F)c(F)c(F)c(F)c2F)cc1 | u | u | n | 11µM | n | n | x
Cc1sc2ccccc2[n+]1C | x | n | x | n | x | x | x
CNC[C@H]1Oc2c(NS(=O)(=O)c3ccccc3)cccc2C(=O)N([C@H](C)CO)C[C@@H]1C | 10µM | n | n | n | n | x | n
